Experimental data taken from PubChem BioAssay (NCI).
This is part of a sample that, as a whole, favours compounds with a hit. Of some 79,000 tested, about 15% had one in any assay. Active and inactive are the calls of the source. Cut-off read from the data, not from the text of the source: active = growth inhibition above about 70%; inactive = the rest.

How the values were obtained:
[1] = NCI Yeast Anticancer Drug Screen. Data for the rad52 strain (AID 147);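 note: 0% = growth of vehicle-treated control cultures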; details: S. cerevisiae rad52 mutant growth inhibition, stronger effect = higher value
In short: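 Yeast strain carrying a DNA damage repair alteration was exposed to test compounds. Growth inhibition was measured relative to vehicle-treated controls.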

[2] = NCI Yeast Anticancer Drug Screen. Data for the wt1 strain (AID 149);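 note: 0% = growth of vehicle-treated wt1 cultures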; details: S. cerevisiae wt1 strain (SPY 50644) growth inhibition, stronger effect = higher value
In short: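 Each compound is tested on wt1 yeast and the loss of growth versus vehicle gives the inhibition value.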

[3] = NCI Yeast Anticancer Drug Screen. Data for the mgt1 strain (AID 153); details: S. cerevisiae mgt1 mutant growth inhibition, stronger effect = higher value
In short: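 Yeast mgt1 strain (DNA repair/cell-cycle alteration panel) exposed to compounds; growth inhibition measured relative to vehicle-treated controls.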

[4] = NCI Yeast Anticancer Drug Screen. Data for the rad50 strain (AID 155);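 note: 0% = growth of vehicle-only cultures of the same strain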; details: S. cerevisiae rad50 strain growth inhibition, stronger effect = higher value
In short: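 Vehicle-treated cultures provide the reference for the growth inhibition reported for compound-exposed, repair-deficient yeast.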

[5] = NCI Yeast Anticancer Drug Screen. Data for the mec2-1 strain (AID 157); details: S. cerevisiae mec2-1 strain, stronger effect = higher value
In short: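 mec2-1 yeast strain, carrying an alteration in DNA damage repair or cell cycle control, was exposed to compounds; growth inhibition was measured relative to vehicle-treated controls.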

[6] = NCI Yeast Anticancer Drug Screen. Data for the rad14 strain (AID 159);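 note: 0% = growth of vehicle-treated control cultures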; details: S. cerevisiae rad14 strain growth inhibition, stronger effect = higher value
In short: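 Inhibition of growth is reported for a repair-deficient yeast mutant following compound treatment, calculated relative to cultures that received vehicle.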

[7] = NCI Yeast Anticancer Drug Screen. Data for the sgs1 mgt1 strain (AID 161);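 note: 0% = growth of cultures given vehicle only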; details: S. cerevisiae sgs1 mgt1 strain, stronger effect = higher value
In short: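 Percent growth inhibition was derived by comparing compound-exposed mutant yeast with vehicle-exposed cultures. The strain carries alterations in DNA damage repair.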

[8] = NCI Yeast Anticancer Drug Screen. Data for the CLN2oe strain (AID 163);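 note: 0% = growth of vehicle-only control cultures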; details: S. cerevisiae CLN2oe strain, stronger effect = higher value
In short: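 Yeast cells carrying a defined cell-cycle control alteration were exposed to test compounds. Growth inhibition was scored against vehicle-treated control cultures.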

[9] = NCI Yeast Anticancer Drug Screen. Data for the cln2 rad14 strain (AID 165);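 note: 0% = growth equal to vehicle treated cultures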; details: S. cerevisiae cln2 rad14 strain, stronger effect = higher value
In short: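 Yeast carrying cln2 and rad14 alterations (cell cycle control and DNA damage repair) were exposed to compounds. Growth inhibition was measured against vehicle-treated controls.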

[10] = NCI Yeast Anticancer Drug Screen. Data for the bub3 strain (AID 167); details: S. cerevisiae bub3 mutant strain, stronger effect = higher value
In short: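 Mutant yeast screening strain plus compound; vehicle-treated cultures serve as the 0% inhibition reference.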

[11] = NCI Yeast Anticancer Drug Screen. Data for the wt2 strain (AID 169); details: S. cerevisiae wt2 strain growth inhibition, stronger effect = higher value
In short: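 Yeast cells were exposed to test compounds, and growth inhibition was measured relative to vehicle-treated controls.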

[12] = NCI Yeast Anticancer Drug Screen. Data for the mlh1 strain (AID 171);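 note: 0% = growth of vehicle-treated control cultures of the same strain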; details: S. cerevisiae mlh1 strain growth inhibition, stronger effect = higher value
In short: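 Yeast carrying a defined genetic alteration in DNA damage repair or cell cycle control were exposed to test compounds. Growth inhibition was measured relative to vehicle-treated controls.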

[13] = NCI Yeast Anticancer Drug Screen. Data for the sgs1 strain (AID 173);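 note: 0% = growth of vehicle-only control cultures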; details: S. cerevisiae sgs1 mutant, stronger effect = higher value
In short: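 Yeast mutant strains carrying defined defects in DNA damage repair or cell cycle control were exposed to test compounds. Growth inhibition was scored against vehicle-treated controls.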

[14] = NCI Yeast Anticancer Drug Screen. Data for the mlh1 rad18 strain (AID 175); details: S. cerevisiae mlh1 rad18 strain growth inhibition, stronger effect = higher value
In short: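 Growth inhibition of the yeast strain was measured after compound exposure and expressed relative to vehicle-treated controls. The strain carries defined defects in DNA damage repair.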

[15] = NCI Yeast Anticancer Drug Screen. Data for the rad18 strain (AID 177); details: S. cerevisiae rad18 mutant growth inhibition, stronger effect = higher value
In short: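 Yeast carrying a defined DNA damage repair alteration were exposed to compounds. Growth inhibition was expressed relative to vehicle-treated controls.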

[16] = NCI Yeast Anticancer Drug Screen. Data for the rad50EPP+ strain (AID 151);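 note: 0% = growth of vehicle-treated control cultures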; details: S. cerevisiae rad50 mutant strain, stronger effect = higher value
In short: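 Yeast strain carrying rad50 alteration (rad50EPP+) exposed to compounds; growth inhibition measured relative to vehicle-treated controls.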

[17] = at 5.0 µM (retest, dose inferred, filed as 0.5)
[18] = at 50.0 µM (retest, dose inferred, filed as 5.0)

Measured: growth inhibition

CNC(=O)ON(C(C)=O)C(=O)NC
inactive: [1]; at 1.2 µM -27% | [1]; at 3.7 µM -14% | [1]; at 11.0 µM -22% | [1]; at 33.0 µM -38% | [1]; at 100.0 µM -24% | [2]; at 1.2 µM -60% | [2]; at 3.7 µM -52% | [2]; at 11.0 µM -58% | [2]; at 33.0 µM -65% | [2]; at 100.0 µM -60% | [3]; at 1.2 µM -9% | [3]; at 3.7 µM 0% | [3]; at 11.0 µM 0% | [3]; at 33.0 µM 8% | [3]; at 100.0 µM 12% | [4]; at 1.2 µM -17% | [4]; at 3.7 µM -40% | [4]; [17] 13% | [4]; at 11.0 µM -20% | [4]; at 33.0 µM -17% | [4]; [18] 26% | [4]; at 100.0 µM -4% | [5]; at 1.2 µM -9% | [5]; at 3.7 µM -4% | [5]; [17] 2% | [5]; at 11.0 µM 5% | [5]; at 33.0 µM 4% | [5]; [18] 31% | [5]; at 100.0 µM -9% | [6]; at 1.2 µM -47% | [6]; at 3.7 µM -35% | [6]; at 11.0 µM -48% | [6]; at 33.0 µM -47% | [6]; at 100.0 µM -47% | [7]; [17] 62% | [8]; at 1.2 µM -30% | [8]; at 3.7 µM 2% | [8]; at 11.0 µM 19% | [8]; at 33.0 µM 14% | [8]; at 100.0 µM 11% | [9]; [17] 35% | [10]; at 1.2 µM 3% | [10]; at 3.7 µM 4% | [10]; [17] 31% | [10]; at 11.0 µM 23% | [10]; at 33.0 µM 35% | [10]; at 50.0 µM 52% | [10]; at 100.0 µM 60% | [11]; at 1.2 µM -24% | [11]; at 3.7 µM -20% | [11]; at 11.0 µM -22% | [11]; at 33.0 µM -42% | [11]; at 100.0 µM -10% | [12]; at 1.2 µM -43% | [12]; at 3.7 µM -27% | [12]; at 11.0 µM -11% | [12]; at 33.0 µM 4% | [12]; at 100.0 µM -9% | [13]; at 1.2 µM -26% | [13]; at 3.7 µM -49% | [13]; at 11.0 µM -13% | [13]; at 33.0 µM -15% | [13]; at 100.0 µM -19% | [14]; [17] 12% | [14]; [18] 22% | [15]; at 1.2 µM -6% | [15]; at 3.7 µM -24% | [15]; at 11.0 µM -21% | [15]; at 33.0 µM 0% | [15]; at 100.0 µM 24%
active: [7]; [18] 100% | [7]; at 50.0 µM 87.7% | [9]; [18] 99% | [9]; at 50.0 µM 86.2% | [10]; [18] 100%

CCN(CCCl)CCCCNc1c2ccccc2nc2ccc(OC)cc12
active: [2]; at 33.0 µM 74% | [2]; at 100.0 µM 95% | [16]; at 33.0 µM 77% | [16]; at 100.0 µM 90% | [3]; at 33.0 µM 86% | [3]; at 100.0 µM 97% | [4]; at 11.0 µM 84% | [4]; at 33.0 µM 91% | [4]; at 50.0 µM 85.8% | [4]; at 100.0 µM 95% | [5]; at 33.0 µM 94% | [5]; at 50.0 µM 74.2% | [5]; at 100.0 µM 97% | [6]; at 11.0 µM 80% | [6]; at 33.0 µM 95% | [6]; at 100.0 µM 98% | [7]; at 50.0 µM 72.1% | [8]; at 33.0 µM 78% | [8]; at 100.0 µM 95% | [9]; at 50.0 µM 77.9% | [10]; at 33.0 µM 82% | [10]; at 100.0 µM 94% | [11]; at 33.0 µM 82% | [11]; at 100.0 µM 95% | [12]; at 33.0 µM 70% | [12]; at 100.0 µM 96% | [13]; at 11.0 µM 82% | [13]; at 33.0 µM 90% | [13]; at 100.0 µM 96% | [15]; at 3.7 µM 80% | [15]; at 11.0 µM 90% | [15]; at 33.0 µM 94% | [15]; at 100.0 µM 95%
inactive: [2]; at 1.2 µM 3% | [2]; at 3.7 µM 8% | [2]; at 11.0 µM 32% | [16]; at 1.2 µM 18% | [16]; at 3.7 µM 39% | [16]; at 11.0 µM 63% | [3]; at 1.2 µM 9% | [3]; at 3.7 µM 14% | [3]; at 11.0 µM 42% | [4]; at 1.2 µM 38% | [4]; at 3.7 µM 64% | [4]; [17] 46% | [4]; [18] 46% | [5]; at 1.2 µM 9% | [5]; at 3.7 µM 18% | [5]; [17] 26% | [5]; at 11.0 µM 48% | [5]; [18] 26% | [6]; at 1.2 µM 4% | [6]; at 3.7 µM 17% | [7]; [17] 60% | [7]; [18] 60% | [8]; at 1.2 µM 8% | [8]; at 3.7 µM 33% | [8]; at 11.0 µM 57% | [9]; [17] 24% | [9]; [18] 24% | [10]; at 1.2 µM -21% | [10]; at 3.7 µM -14% | [10]; [17] -15% | [10]; at 11.0 µM 38% | [10]; [18] -15% | [10]; at 50.0 µM 60.9% | [11]; at 1.2 µM 4% | [11]; at 3.7 µM 13% | [11]; at 11.0 µM 38% | [12]; at 1.2 µM 4% | [12]; at 3.7 µM 16% | [12]; at 11.0 µM 51% | [13]; at 1.2 µM 46% | [13]; at 3.7 µM 69% | [14]; [17] 18% | [14]; [18] 18% | [14]; at 50.0 µM 69.5% | [15]; at 1.2 µM 66%

C/C(=N\N=C(N)N)C(CN1CCOCC1)C(c1ccccc1)c1c(O)c2ccccc2oc1=O (stereo not drawn)
inactive: [2]; at 1.2 µM 2% | [2]; at 3.7 µM -2% | [2]; at 11.0 µM -3% | [2]; at 33.0 µM 3% | [2]; at 100.0 µM 42% | [16]; at 1.2 µM -6% | [16]; at 3.7 µM -3% | [16]; at 11.0 µM -6% | [16]; at 33.0 µM -3% | [16]; at 100.0 µM 10% | [3]; at 1.2 µM 1% | [3]; at 3.7 µM -2% | [3]; at 11.0 µM 0% | [3]; at 33.0 µM 37% | [3]; at 100.0 µM 48% | [4]; at 1.2 µM 3% | [4]; at 3.7 µM 5% | [4]; at 11.0 µM -15% | [4]; at 33.0 µM 21% | [5]; at 1.2 µM 1% | [5]; at 3.7 µM 1% | [5]; [17] 59% | [5]; at 11.0 µM -3% | [5]; at 33.0 µM 8% | [5]; [18] 59%
active: [4]; [17] 78% | [4]; [18] 78% | [4]; at 50.0 µM 86.5% | [4]; at 100.0 µM 94% | [5]; at 50.0 µM 80.7%
